PubChem BioAssay (NCI)
The panel holds about 83,000 compounds, 20% with a hit somewhere; the sample as a whole holds those more often.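 Single-concentration screen, 48 h exposure, 96-well plates. Endpoint: percent growth. Below 10 = active.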 Unmarked numbers belong to inactive results. Activity calls are given as the source filed them.

Key:
Test in all cases: NCI-60 one-dose screen, 48 h (100 = growth as untreated, 0 = no growth, -100 = all killed)
Details in all cases: 10 µM
DU-145 prostate = tested on: DU-145 prostate
K-562 leukemia = tested on: K-562 leukemia
MALME-3M melanoma = tested on: MALME-3M melanoma
MDA-MB-231 breast = tested on: MDA-MB-231 breast
RXF 393 renal = tested on: RXF 393 renal
SF-268 CNS = tested on: SF-268 CNS
SF-295 CNS = tested on: SF-295 CNS
SF-539 CNS = tested on: SF-539 CNS
UACC-257 melanoma = tested on: UACC-257 melanoma
M14 melanoma = tested on: M14 melanoma
HCT-15 colon = tested on: HCT-15 colon
HT29 colon = tested on: HT29 colon
SNB-19 CNS = tested on: SNB-19 CNS
U251 CNS = tested on: U251 CNS
PC-3 prostate = tested on: PC-3 prostate
SK-MEL-5 melanoma = tested on: SK-MEL-5 melanoma
UACC-62 melanoma = tested on: UACC-62 melanoma
LOX IMVI melanoma = tested on: LOX IMVI melanoma
SK-MEL-28 melanoma = tested on: SK-MEL-28 melanoma
SNB-75 CNS = tested on: SNB-75 CNS

Row | SMILES | growth (DU-145 prostate) | growth (K-562 leukemia) | growth (MALME-3M melanoma) | growth (MDA-MB-231 breast) | growth (RXF 393 renal) | growth (SF-268 CNS) | growth (SF-295 CNS) | growth (SF-539 CNS) | growth (UACC-257 melanoma) | growth (M14 melanoma) | growth (HCT-15 colon) | growth (HT29 colon) | growth (SNB-19 CNS) | growth (U251 CNS) | growth (PC-3 prostate) | growth (SK-MEL-5 melanoma) | growth (UACC-62 melanoma) | growth (LOX IMVI melanoma) | growth (SK-MEL-28 melanoma) | growth (SNB-75 CNS)
1 | O=C(CCl)N1c2ccccc2Sc2ccc3ccccc3c21 | -90.8% (active) | -0.331% (active) | -43.4% (active) | -72.5% (active) | -33.4% (active) | -59.4% (active) | -2.09% (active) | -60.9% (active) | -36.6% (active) | -52.1% (active) | -51.3% (active) | -76.1% (active) | 69.7% | 0.19% (active) | -86.6% (active) | 22.9% | -0.738% (active) | -78.3% (active) | 19.6% | 
2 | Nc1ccccc1NC(=O)CCCCCCC(=O)Nc1ccc2c(c1)/C(=C/c1ccc[nH]1)C(=O)N2 | 28.7% | 46.8% | 20% | 55.5% | 21.2% | 23.3% | 49.9% | 17% | 63.5% | 50.4% | 89.8% | 48.2% | 49.8% | 20.5% | 29% |  | 25.8% | 43.9% | 42.7% | 
3 | CCN(Cc1ccccc1)C1CCN(Cc2cc(Br)ccc2O)CC1 | 67.4% | 11.6% | 42.7% | 26.3% | 48.7% | 65.9% | 63.8% | 74.8% | 46.1% | 46.6% | 50.1% | 13.3% | 65.7% | 43.9% | 45.7% | 32.1% | 51.7% | 54.9% | 76.1% | 
4 | CCN1CCN(c2ccc(Nc3ncnc4c3nnn4CCc3cc(OC)cc(OC)c3)cc2)CC1 | 104% | 77.7% | 92.6% | 95.4% | 97.7% | 97.4% | 90.2% | 95.5% | 84.8% | 98.6% | 63.6% | 57.9% |  | 77.4% | 82.2% | 73.5% | 93.9% | 88.1% | 101% | 79.8%
5 | C[C@]12CC[C@H]3[C@@H](CC=C4C[C@@H](O)CC[C@@]43C)[C@@H]1CC[C@@H]2C(=O)C/C=N/O | 99.5% | 78.1% | 84% | 103% | 96.2% | 92.2% | 97.2% | 91.6% | 99.5% | 95.7% | 86.4% | 81.1% | 95.1% | 83.8% | 71.9% | 92.8% | 88.6% | 82% | 106% | 
6 | C=CCOc1ccc2c(c1)CC[C@@H]1[C@@H]2CC[C@]2(C)C(=O)/C(=N/O)C[C@@H]12 | 21.8% | 19.5% | 74.4% | 9.69% (active) | 1.96% (active) | 43.8% | 78.7% | 86.6% | 76.5% | 61.3% | 41.6% | 2.91% (active) | 69.5% |  | 42.1% | 77.4% | 93.5% | 42.3% | 106% | 
7 | CCCCCCCCCCCC(c1ccccc1)N(C)C (stereo not drawn) | 104% | 78.9% | 107% | 76.7% | 92.5% | 111% | 97.9% | 103% | 103% | 104% | 95.6% | 86.3% |  | 95.6% | 78.1% | 97% |  | 92.7% | 99% | 89.5%
8 | N=C(N)c1ccc(-c2ccc(-c3ccccc3)s2)s1 | -93.8% (active) | -63.1% (active) | -81.1% (active) | -76.8% (active) | -93.2% (active) | -56.6% (active) | -75.3% (active) | -54.7% (active) | -59.9% (active) | -68.9% (active) | -36.4% (active) | -70.1% (active) |  | -74.6% (active) | -26% (active) | 14.5% | -84.9% (active) | -69.2% (active) | -95.9% (active) | 
